Data taken from PubChem BioAssay AID602143 (Vanderbilt Specialized Chemistry Center, 2011).
Active and inactive are the calls of the source. No stated cut-off is given here; in the data, active means remaining activity below about 50%; inactive means the rest.

The molecules below were run against Phospholipase D2 (Homo sapiens) (UniProt O14939) (assay: PLD2 inhibitors in cells, cell-based, HEK293, single concentration (AID 602143;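 further: tested at 200 nM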)). Conditions: HEK293 cellular PLD2 activity, percent of control; stronger effect = lower value.
Sequence of Phospholipase D2 (Homo sapiens) (O14939 whole entry, looked up): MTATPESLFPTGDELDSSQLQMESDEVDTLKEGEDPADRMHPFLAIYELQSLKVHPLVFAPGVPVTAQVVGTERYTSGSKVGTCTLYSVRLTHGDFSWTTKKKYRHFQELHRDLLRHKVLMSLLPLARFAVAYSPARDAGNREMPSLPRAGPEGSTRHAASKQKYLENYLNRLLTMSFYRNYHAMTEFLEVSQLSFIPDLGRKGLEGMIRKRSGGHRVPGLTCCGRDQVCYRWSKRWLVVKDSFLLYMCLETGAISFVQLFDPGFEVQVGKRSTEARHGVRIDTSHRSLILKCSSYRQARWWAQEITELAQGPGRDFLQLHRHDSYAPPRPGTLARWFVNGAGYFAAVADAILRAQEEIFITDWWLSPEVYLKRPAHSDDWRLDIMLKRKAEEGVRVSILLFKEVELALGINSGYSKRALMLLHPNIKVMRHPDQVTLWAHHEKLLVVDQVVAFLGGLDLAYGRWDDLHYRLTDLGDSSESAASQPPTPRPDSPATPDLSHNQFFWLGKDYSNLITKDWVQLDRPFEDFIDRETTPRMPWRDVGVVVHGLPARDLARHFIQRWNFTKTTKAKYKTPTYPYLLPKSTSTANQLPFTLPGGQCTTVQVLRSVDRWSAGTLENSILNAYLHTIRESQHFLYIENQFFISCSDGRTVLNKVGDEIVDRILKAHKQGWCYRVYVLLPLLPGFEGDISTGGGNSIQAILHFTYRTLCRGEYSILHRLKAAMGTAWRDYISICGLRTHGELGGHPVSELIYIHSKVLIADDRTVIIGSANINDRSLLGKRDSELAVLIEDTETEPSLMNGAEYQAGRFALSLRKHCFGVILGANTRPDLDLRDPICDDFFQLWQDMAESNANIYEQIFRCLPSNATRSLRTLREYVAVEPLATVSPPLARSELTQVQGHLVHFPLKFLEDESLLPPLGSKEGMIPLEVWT
Sequence of Phospholipase D2 (Homo sapiens) (O14939 whole entry, looked up): as above
In the case of O=C(NCCN1CCN(c2ccncc2)CC1)c1ccc(F)cc1, the remaining activity was 102% (inactive).
With O=C(NCCN1CCC(n2c(=O)[nH]c3ccccc32)CC1)c1cc2ccccc2c2c1ccc1ccccc12 the remaining activity was 76.6% (inactive).
For CC1(C)[C@@H]2CC[C@@]1(CS(=O)(=O)NCCN1CCC(n3c(=O)[nH]c4ccccc43)CC1)C(=O)C2, the remaining activity was 79.6% (inactive).
Cc1ccc(C(=O)N[C@@H](C)CN2CCC(n3c(=O)[nH]c4cc(Cl)ccc43)CC2)cc1 was tested, and the remaining activity was 86% (inactive).
With COc1cccc(N2CCN(CCNC(=O)c3ccc(F)cc3)CC2)c1 the remaining activity was 100% (inactive).
With O=C(NCCN1CCC(C(=O)Nc2ccccc2)CC1)c1ccc2ccccc2c1 the remaining activity was 106% (inactive).
With C[C@@H](CN1CCC(n2nnc3cc(C(F)(F)F)ccc32)CC1)NC(=O)c1cnc2ccccc2c1 the remaining activity was 86.9% (inactive).
COc1ccc(S(=O)(=O)NCCN2CCC(n3c(=O)[nH]c4ccccc43)CC2)cc1 was tested, and the remaining activity was 127% (inactive).
C[C@@H](CN1CCC2(CC1)CN(S(C)(=O)=O)c1ccccc12)NC(=O)c1ccc2ccccc2c1 was tested, and the remaining activity was 115% (inactive).
With O=C(NCCN1CCC(n2c(=O)[nH]c3ccccc32)CC1)c1cc2ccccc2c2ccccc12 the remaining activity was 51.2% (inactive).
In the case of C[C@@H](CN1CCC2(CC1)CN(S(C)(=O)=O)c1ccccc12)NC(=O)[C@H]1C[C@@H]1c1ccccc1, the remaining activity was 109% (inactive).
CN1CCC2(CCN(CCNC(=O)[C@H]3C[C@@H]3c3ccccc3)CC2)C1=O was tested, and the remaining activity was 102% (inactive).
O=C(NCCN1CCC(n2c(=O)[nH]c3ccccc32)CC1)c1ccc(Cc2ccccc2)cc1 was tested, and the remaining activity was 72.9% (inactive).
